In PubChem BioAssay (NCI):
The panel holds about 79,000 compounds, 15% with a hit somewhere; the sample as a whole holds those more often. A number with no mark means an inactive call. Calls of active or inactive are those of the source. Cut-off read from the data, not from the text of the source: active = growth inhibition above about 70%; inactive = the rest.

Tests used:
[1] = NCI Yeast Anticancer Drug Screen. Data for the rad52 strain (AID 147);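 note: 0% = growth of vehicle-treated control cultures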; details: S. cerevisiae rad52 mutant growth inhibition, active compounds read high
Procedure, shortened: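 Screen used a yeast mutant impaired in DNA repair. After compound exposure, growth was measured. Values reflect inhibition compared with vehicle-treated cells.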

[2] = NCI Yeast Anticancer Drug Screen. Data for the wt1 strain (AID 149);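 note: 0% = growth of vehicle-treated wt1 cultures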; details: S. cerevisiae wt1 strain (SPY 50644) growth inhibition, active compounds read high
Procedure, shortened: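 wt1 strain grown with compound or vehicle; inhibition taken from the growth difference.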

[3] = NCI Yeast Anticancer Drug Screen. Data for the rad50EPP+ strain (AID 151);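 note: 0% = growth of vehicle-treated control cultures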; details: S. cerevisiae rad50 mutant strain, active compounds read high
Procedure, shortened: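 Exposing the rad50EPP+ strain to each compound, growth was compared with vehicle-only cultures to give inhibition.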

[4] = NCI Yeast Anticancer Drug Screen. Data for the mgt1 strain (AID 153); details: S. cerevisiae mgt1 mutant growth inhibition, active compounds read high
Procedure, shortened: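 Genetically defined yeast (mgt1) treated with compound; inhibition of growth expressed against vehicle-treated controls.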

[5] = NCI Yeast Anticancer Drug Screen. Data for the rad50 strain (AID 155);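 note: 0% = growth of vehicle-only cultures of the same strain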; details: S. cerevisiae rad50 strain growth inhibition, active compounds read high
Procedure, shortened: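 DNA repair mutant yeast, compound exposure, growth read-out; inhibition is taken relative to vehicle.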

[6] = NCI Yeast Anticancer Drug Screen. Data for the mec2-1 strain (AID 157); details: S. cerevisiae mec2-1 strain, active compounds read high
Procedure, shortened: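 Readout is yeast growth inhibition, normalised to vehicle-treated controls, in the mec2-1 strain exposed to compound.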

[7] = NCI Yeast Anticancer Drug Screen. Data for the rad14 strain (AID 159);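 note: 0% = growth of vehicle-treated control cultures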; details: S. cerevisiae rad14 strain growth inhibition, active compounds read high
Procedure, shortened: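 DNA repair-defective yeast, compound-exposed; % growth inhibition derived by comparison with vehicle-treated controls.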

[8] = NCI Yeast Anticancer Drug Screen. Data for the sgs1 mgt1 strain (AID 161);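 note: 0% = growth of cultures given vehicle only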; details: S. cerevisiae sgs1 mgt1 strain, active compounds read high
Procedure, shortened: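 Growth of a repair-deficient yeast mutant was monitored after compound treatment and expressed as inhibition relative to vehicle-treated cultures.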

[9] = NCI Yeast Anticancer Drug Screen. Data for the cln2 rad14 strain (AID 165);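 note: 0% = growth equal to vehicle treated cultures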; details: S. cerevisiae cln2 rad14 strain, active compounds read high
Procedure, shortened: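 Relative to vehicle controls, growth inhibition of compound-treated cln2 rad14 yeast was recorded.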

[10] = NCI Yeast Anticancer Drug Screen. Data for the bub3 strain (AID 167); details: S. cerevisiae bub3 mutant strain, active compounds read high
Procedure, shortened: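 In this screen, a yeast mutant lacking normal mitotic checkpoint function is challenged with compound. Relative growth versus vehicle gives the inhibition value.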

[11] = NCI Yeast Anticancer Drug Screen. Data for the wt2 strain (AID 169);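 note: 0% = growth of vehicle-treated yeast cultures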; details: S. cerevisiae wt2 strain growth inhibition, active compounds read high
Procedure, shortened: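 Values express reduction in yeast growth under compound treatment, referenced to vehicle-treated cells.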

[12] = NCI Yeast Anticancer Drug Screen. Data for the mlh1 strain (AID 171);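 note: 0% = growth of vehicle-treated control cultures of the same strain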; details: S. cerevisiae mlh1 strain growth inhibition, active compounds read high
Procedure, shortened: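 Steps: expose the defined-mutant yeast strain to compound; expose a parallel culture to vehicle; measure growth; express compound effect as inhibition relative to the vehicle culture.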

[13] = NCI Yeast Anticancer Drug Screen. Data for the sgs1 strain (AID 173);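 note: 0% = growth of vehicle-only control cultures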; details: S. cerevisiae sgs1 mutant, active compounds read high
Procedure, shortened: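 Treat defined-mutant yeast with compound; measure growth; calculate inhibition relative to vehicle-treated cells.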

[14] = NCI Yeast Anticancer Drug Screen. Data for the mlh1 rad18 strain (AID 175); details: S. cerevisiae mlh1 rad18 strain growth inhibition, active compounds read high
Procedure, shortened: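 Test agents were incubated with a yeast strain of defined genotype (DNA damage repair defect). Inhibition of growth was derived by comparison with vehicle-exposed cultures.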

[15] = NCI Yeast Anticancer Drug Screen. Data for the rad18 strain (AID 177); details: S. cerevisiae rad18 mutant growth inhibition, active compounds read high
Procedure, shortened: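 A genetically defined yeast mutant impaired in DNA damage repair was treated with test compounds, then its growth was measured against cultures receiving vehicle alone.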

[16] = NCI Yeast Anticancer Drug Screen. Data for the CLN2oe strain (AID 163);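 note: 0% = growth of vehicle-only control cultures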; details: S. cerevisiae CLN2oe strain, active compounds read high
Procedure, shortened: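 Values reflect how much compound exposure reduced yeast growth, referenced to vehicle-exposed cells. Assay organism is a strain with a defined genetic change affecting cell-cycle control.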

[17] = at 5.0 µM (retest, dose inferred, filed as 0.5)
[18] = at 50.0 µM (retest, dose inferred, filed as 5.0)

O=[N+]([O-])c1ccc2nc3ccccc3cc2c1
growth inhibition ([1]; at 1.2 µM): 3%
growth inhibition ([1]; at 3.7 µM): 13%
growth inhibition ([1]; at 11.0 µM): 35%
growth inhibition ([1]; at 33.0 µM): 74% (active)
growth inhibition ([1]; at 100.0 µM): 96% (active)
growth inhibition ([2]; at 1.2 µM): -5%
growth inhibition ([2]; at 3.7 µM): -4%
growth inhibition ([2]; at 11.0 µM): -7%
growth inhibition ([2]; at 33.0 µM): 21%
growth inhibition ([2]; at 100.0 µM): 81% (active)
growth inhibition ([3]; at 1.2 µM): 22%
growth inhibition ([3]; at 3.7 µM): 63%
growth inhibition ([3]; at 11.0 µM): 85% (active)
growth inhibition ([3]; at 33.0 µM): 90% (active)
growth inhibition ([3]; at 100.0 µM): 96% (active)
growth inhibition ([4]; at 1.2 µM): -1%
growth inhibition ([4]; at 3.7 µM): -5%
growth inhibition ([4]; at 11.0 µM): -1%
growth inhibition ([4]; at 33.0 µM): 29%
growth inhibition ([4]; at 100.0 µM): 86% (active)
growth inhibition ([5]; at 1.2 µM): 1%
growth inhibition ([5]; at 3.7 µM): 22%
growth inhibition [5, 17]: -16%
growth inhibition ([5]; at 11.0 µM): 59%
growth inhibition ([5]; at 33.0 µM): 89% (active)
growth inhibition [5, 18]: 92% (active)
growth inhibition ([5]; at 50.0 µM): 87% (active)
growth inhibition ([5]; at 100.0 µM): 95% (active)
growth inhibition ([6]; at 1.2 µM): -2%
growth inhibition ([6]; at 3.7 µM): 1%
growth inhibition [6, 17]: -37%
growth inhibition ([6]; at 11.0 µM): 8%
growth inhibition ([6]; at 33.0 µM): 27%
growth inhibition [6, 18]: 85% (active)
growth inhibition ([6]; at 50.0 µM): 55.5%
growth inhibition ([6]; at 100.0 µM): 84% (active)
growth inhibition ([7]; at 1.2 µM): 0%
growth inhibition ([7]; at 3.7 µM): 9%
growth inhibition ([7]; at 11.0 µM): 20%
growth inhibition ([7]; at 33.0 µM): 45%
growth inhibition ([7]; at 100.0 µM): 91% (active)
growth inhibition [8, 17]: -40%
growth inhibition [8, 18]: 89% (active)
growth inhibition ([8]; at 50.0 µM): 68.2%
growth inhibition [9, 17]: -59%
growth inhibition [9, 18]: 16%
growth inhibition ([9]; at 50.0 µM): 0.1%
growth inhibition ([10]; at 1.2 µM): -2%
growth inhibition ([10]; at 3.7 µM): -2%
growth inhibition [10, 17]: -51%
growth inhibition ([10]; at 11.0 µM): 14%
growth inhibition ([10]; at 33.0 µM): 39%
growth inhibition [10, 18]: 91% (active)
growth inhibition ([10]; at 50.0 µM): 69%
growth inhibition ([10]; at 100.0 µM): 94% (active)
growth inhibition ([11]; at 1.2 µM): 0%
growth inhibition ([11]; at 3.7 µM): 1%
growth inhibition ([11]; at 11.0 µM): 3%
growth inhibition ([11]; at 33.0 µM): 33%
growth inhibition ([11]; at 100.0 µM): 89% (active)
growth inhibition ([12]; at 1.2 µM): 7%
growth inhibition ([12]; at 3.7 µM): 0%
growth inhibition ([12]; at 11.0 µM): 14%
growth inhibition ([12]; at 33.0 µM): 51%
growth inhibition ([12]; at 100.0 µM): 96% (active)
growth inhibition ([13]; at 1.2 µM): -2%
growth inhibition ([13]; at 3.7 µM): 13%
growth inhibition ([13]; at 11.0 µM): 36%
growth inhibition ([13]; at 33.0 µM): 80% (active)
growth inhibition ([13]; at 100.0 µM): 97% (active)
growth inhibition [14, 17]: -71%
growth inhibition [14, 18]: 90% (active)
growth inhibition ([14]; at 50.0 µM): 89.1% (active)
growth inhibition ([15]; at 1.2 µM): 14%
growth inhibition ([15]; at 3.7 µM): 32%
growth inhibition ([15]; at 11.0 µM): 67%
growth inhibition ([15]; at 33.0 µM): 87% (active)
growth inhibition ([15]; at 100.0 µM): 96% (active)

CC(=O)ON1C(=O)c2cccc3cccc(c23)C1=O
growth inhibition ([1]; at 1.2 µM): 13%
growth inhibition ([1]; at 3.7 µM): 38%
growth inhibition ([1]; at 11.0 µM): 91% (active)
growth inhibition ([1]; at 33.0 µM): 97% (active)
growth inhibition ([1]; at 100.0 µM): 98% (active)
growth inhibition ([2]; at 1.2 µM): 6%
growth inhibition ([2]; at 3.7 µM): 17%
growth inhibition ([2]; at 11.0 µM): 76% (active)
growth inhibition ([2]; at 33.0 µM): 96% (active)
growth inhibition ([2]; at 100.0 µM): 97% (active)
growth inhibition ([3]; at 1.2 µM): -2%
growth inhibition ([3]; at 3.7 µM): 0%
growth inhibition ([3]; at 11.0 µM): 0%
growth inhibition ([3]; at 33.0 µM): 9%
growth inhibition ([3]; at 100.0 µM): 57%
growth inhibition ([4]; at 1.2 µM): 8%
growth inhibition ([4]; at 3.7 µM): 46%
growth inhibition ([4]; at 11.0 µM): 95% (active)
growth inhibition ([4]; at 33.0 µM): 97% (active)
growth inhibition ([4]; at 100.0 µM): 98% (active)
growth inhibition ([5]; at 1.2 µM): 18%
growth inhibition ([5]; at 3.7 µM): 57%
growth inhibition [5, 17]: 51%
growth inhibition ([5]; at 11.0 µM): 93% (active)
growth inhibition ([5]; at 33.0 µM): 97% (active)
growth inhibition [5, 18]: 96% (active)
growth inhibition ([5]; at 50.0 µM): 81.9% (active)
growth inhibition ([5]; at 100.0 µM): 98% (active)
growth inhibition ([6]; at 1.2 µM): -4%
growth inhibition ([6]; at 3.7 µM): 33%
growth inhibition [6, 17]: -3%
growth inhibition ([6]; at 11.0 µM): 95% (active)
growth inhibition ([6]; at 33.0 µM): 98% (active)
growth inhibition [6, 18]: 97% (active)
growth inhibition ([6]; at 50.0 µM): 87.8% (active)
growth inhibition ([6]; at 100.0 µM): 98% (active)
growth inhibition ([7]; at 1.2 µM): 51%
growth inhibition ([7]; at 3.7 µM): 95% (active)
growth inhibition ([7]; at 11.0 µM): 98% (active)
growth inhibition ([7]; at 33.0 µM): 99% (active)
growth inhibition ([7]; at 100.0 µM): 99% (active)
growth inhibition ([16]; at 1.2 µM): 8%
growth inhibition ([16]; at 3.7 µM): 10%
growth inhibition ([16]; at 11.0 µM): 11%
growth inhibition ([16]; at 33.0 µM): 32%
growth inhibition ([16]; at 100.0 µM): 77% (active)
growth inhibition [9, 17]: 23%
growth inhibition [9, 18]: 69%
growth inhibition ([9]; at 50.0 µM): 29.4%
growth inhibition ([10]; at 1.2 µM): 2%
growth inhibition ([10]; at 3.7 µM): 10%
growth inhibition [10, 17]: 69%
growth inhibition ([10]; at 11.0 µM): 24%
growth inhibition ([10]; at 33.0 µM): 91% (active)
growth inhibition [10, 18]: 96% (active)
growth inhibition ([10]; at 50.0 µM): 89.5% (active)
growth inhibition ([10]; at 100.0 µM): 95% (active)
growth inhibition ([11]; at 1.2 µM): 4%
growth inhibition ([11]; at 3.7 µM): 2%
growth inhibition ([11]; at 11.0 µM): 20%
growth inhibition ([11]; at 33.0 µM): 95% (active)
growth inhibition ([11]; at 100.0 µM): 99% (active)
growth inhibition ([12]; at 1.2 µM): 61%
growth inhibition ([12]; at 3.7 µM): 91% (active)
growth inhibition ([12]; at 11.0 µM): 97% (active)
growth inhibition ([12]; at 33.0 µM): 99% (active)
growth inhibition ([12]; at 100.0 µM): 98% (active)
growth inhibition ([13]; at 1.2 µM): 44%
growth inhibition ([13]; at 3.7 µM): 91% (active)
growth inhibition ([13]; at 11.0 µM): 97% (active)
growth inhibition ([13]; at 33.0 µM): 98% (active)
growth inhibition ([13]; at 100.0 µM): 98% (active)
growth inhibition [14, 17]: 44%
growth inhibition [14, 18]: 97% (active)
growth inhibition ([14]; at 50.0 µM): 81.4% (active)
growth inhibition ([15]; at 1.2 µM): 15%
growth inhibition ([15]; at 3.7 µM): 29%
growth inhibition ([15]; at 11.0 µM): 86% (active)
growth inhibition ([15]; at 33.0 µM): 97% (active)
growth inhibition ([15]; at 100.0 µM): 97% (active)
